Data: PubChem BioAssay (EPA / NIEHS)
A structure can be active in one record and inactive in another. Activity calls are given as the source filed them. Rule for the calls: active = hit-call score of the fitted dose curve at least 0.9, where 1 is the maximum; inactive = score below 0.9.

What was measured:
[1] = read-out: Vascular endothelial growth factor receptor 2 (Homo sapiens) (UniProt P35968); assay: BSK_4H_VEGFRII: BioMAP Diversity Plus: 4H Assay for Vascular endothelial growth factor receptor 2 (VEGFR2) Biomarker Activity (AID 2283031); settings: primary human endothelial cells (HUVEC); actives raise or lower the signal;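 for AC50: cell-surface VEGFR2 protein level quantified by ELISA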
Method in brief: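 ELISA read-out of VEGFRII in primary human umbilical vein endothelium, taken 24 h after chemical treatment. Responses are expressed relative to DMSO, with bidirectional fitting.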

[2] = read-out: Human Leukocyte Antigen - DR isotype (HLADR), HLA-DRA (gene 3122); assay: BSK_BE3C_HLADR: BioMAP Diversity Plus: BE3C Assay for Human Leukocyte Antigen - DR isotype (HLADR) Biomarker Activity (AID 2283032); settings: primary human bronchial epithelial cells; actives raise or lower the signal
Method in brief: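 Human primary bronchial epithelial cells in the BE3C system were exposed to chemicals for 24 h, after which HLA-DR levels were quantified by ELISA. Activity was fitted bidirectionally, gain or loss of signal, against DMSO as negative control and baseline.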

[3] = read-out: Vascular cell adhesion molecule 1 (VCAM1), VCAM1 (gene 7412); assay: BSK_4H_VCAM1: BioMAP Diversity Plus: 4H Assay for Vascular cell adhesion molecule 1 (VCAM1) Biomarker Activity (AID 2283033); settings: primary human endothelial cells (HUVEC); actives raise or lower the signal
Method in brief: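 Primary human umbilical vein endothelial cells were exposed to chemicals for 24 h, after which VCAM-1 was quantified by ELISA. Responses were fitted bidirectionally against DMSO as negative control and activity baseline.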

[4] = read-out: Interferon-gamma inducible Protein 10 (IP10), CXCL10 (gene 3627); assay: BSK_BE3C_IP10: BioMAP Diversity Plus: BE3C Assay for Interferon-gamma inducible Protein 10 (IP10) Biomarker Activity (AID 2283034); settings: primary human bronchial epithelial cells; actives raise or lower the signal
Method in brief: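 Human primary bronchial epithelial cells were exposed to chemicals for 24 hours, after which IP-10 levels were measured by ELISA. Data were fitted bidirectionally against DMSO, which served as the negative control and activity baseline.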

[5] = read-out: Monokine induced gamma interferon (MIG), CXCL9 (gene 4283); assay: BSK_BE3C_MIG: BioMAP Diversity Plus: BE3C Assay for Monokine induced gamma interferon (MIG) Biomarker Activity (AID 2283035); settings: primary human bronchial epithelial cells; actives raise or lower the signal
Method in brief: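 MIG level was determined by ELISA after 24 h chemical treatment of primary human bronchial epithelial cells. Values were fitted bidirectionally with DMSO as the negative control and activity baseline.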

[6] = read-out: Transforming growth factor beta 1 (TGFb1), TGFB1 (gene 7040); assay: BSK_BE3C_TGFb1: BioMAP Diversity Plus: BE3C Assay for Transforming growth factor beta 1 (TGFb1) Biomarker Activity (AID 2283036); settings: primary human bronchial epithelial cells; actives raise or lower the signal
Method in brief: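 Human primary bronchial epithelial cells (BE3C system) were dosed with chemical and TGF-b1 levels measured by ELISA at 24 h. Activity was fitted bidirectionally relative to DMSO negative control as baseline.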

[7] = read-out: Plasminogen activator inhibitor-1 (PAI1), SERPINE1 (gene 5054); assay: BSK_BE3C_PAI1: BioMAP Diversity Plus: BE3C Assay for Plasminogen activator inhibitor-1 (PAI1) Biomarker Activity (AID 2283037); settings: primary human bronchial epithelial cells; actives raise or lower the signal
Method in brief: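 Human primary bronchial epithelial cells were exposed to chemical for 24 h, then PAI-1 was quantified by ELISA. Activity was fitted bidirectionally relative to the DMSO negative control baseline.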

[8] = read-out: urokinase plasminogen activator (uPA), PLAU (gene 5328); assay: BSK_BE3C_uPA: BioMAP Diversity Plus: BE3C Assay for urokinase plasminogen activator (uPA) Biomarker Activity (AID 2283038); settings: primary human bronchial epithelial cells; actives raise or lower the signal
Method in brief: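 Bronchial epithelial cells (human, primary); chemical 24 h; uPA by ELISA; bidirectional fit vs DMSO. SRB (0.1%, after 10% TCA fixation, 560 nm) in parallel cultures for cytotoxicity.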

[9] = read-out: Interleukin-6 (IL6), IL6 (gene 3569); assay: BSK_CASM3C_IL6: BioMAP Diversity Plus: CASM3C Assay for Interleukin-6 (IL6) Biomarker Activity for (AID 2283040); settings: primary human coronary artery smooth muscle cells; actives raise or lower the signal
[10] = read-out: Interleukin-8 (IL8), CXCL8 (gene 3576); assay: BSK_CASM3C_IL8: BioMAP Diversity Plus: CASM3C Assay for Interleukin-8 (IL8) Biomarker Activity (AID 2283042); settings: primary human coronary artery smooth muscle cells; actives raise or lower the signal;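 note: IL-8 protein level quantified by ELISA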
[11] = read-out: Human Leukocyte Antigen - DR isotype (HLADR), HLA-DRA (gene 3122); assay: BSK_CASM3C_HLADR: BioMAP Diversity Plus: CASM3C Assay for Human Leukocyte Antigen - DR isotype (HLADR) Biomarker Activity (AID 2283043); settings: primary human coronary artery smooth muscle cells; actives raise or lower the signal;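 note: cell-surface HLA-DR protein level quantified by ELISA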
[12] = read-out: Low-density lipoprotein receptor (LDLR), LDLR (gene 3949); assay: BSK_CASM3C_LDLR: BioMAP Diversity Plus: CASM3C Assay for Low-density lipoprotein receptor (LDLR) Biomarker Activity (AID 2283045); settings: primary human coronary artery smooth muscle cells; actives raise or lower the signal;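 note: LDLR protein level on the cell surface quantified by ELISA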
[13] = read-out: Monocyte Chemoattractant Protein-1 (MCP1), CCL2 (gene 6347); assay: BSK_CASM3C_MCP1: BioMAP Diversity Plus: CASM3C Assay for Monocyte Chemoattractant Protein-1 (MCP1) Biomarker Activity (AID 2283046); settings: primary human coronary artery smooth muscle cells; actives raise or lower the signal;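 note: MCP-1 level quantified by ELISA 24 h after dosing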
[14] = BSK_CASM3C_Proliferation: Cell Proliferation Assessment in the BioMAP Diversity Plus: CASM3C Assay (AID 2283047); settings: primary human coronary artery smooth muscle cells;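 note: sulforhodamine B total protein stain as relative cell number at 560 nm; sub-confluent cells exposed 48 h before staining; fitted both ways against DMSO so gain or loss of cell number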
[15] = read-out: Monokine induced gamma interferon (MIG), CXCL9 (gene 4283); assay: BSK_CASM3C_MIG: BioMAP Diversity Plus: CASM3C Assay for Monokine induced gamma interferon (MIG) Biomarker Activity (AID 2283048); settings: primary human coronary artery smooth muscle cells; actives raise or lower the signal;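 note: MIG protein level measured by ELISA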
[16] = read-out: serum amyloid A (SAA), SAA1 (gene 6288); assay: BSK_CASM3C_SAA: BioMAP Diversity Plus: CASM3C Assay for serum amyloid A (SAA) Biomarker Activity (AID 2283049); settings: primary human coronary artery smooth muscle cells; actives raise or lower the signal;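 note: SAA protein level quantified by ELISA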
[17] = BSK_CASM3C_SRB: Viability Assessment in the BioMAP Diversity Plus: CASM3C Assay (AID 2283050); settings: primary human coronary artery smooth muscle cells;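 note: total protein by SRB staining as cytotoxicity measure in parallel cultures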
[18] = read-out: Macrophage colony-stimulating factor (MCSF), CSF1 (gene 1435); assay: BSK_CASM3C_MCSF: BioMAP Diversity Plus: CASM3C Assay for Macrophage colony-stimulating factor (MCSF) Biomarker Activity (AID 2283044); settings: primary human coronary artery smooth muscle cells; actives raise or lower the signal;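 note: M-CSF protein amount quantified by ELISA after 24 h exposure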
[19] = read-out: Tissue plasminogen activator (tPA), PLAT (gene 5327); assay: BSK_BE3C_tPA: BioMAP Diversity Plus: BE3C Assay for Tissue plasminogen activator (tPA) Biomarker Activity (AID 2283041); settings: primary human bronchial epithelial cells; actives raise or lower the signal;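 note: tPA level quantified by ELISA one day after compound addition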
Method in brief: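 Human primary bronchial epithelial cells were dosed with chemical and tPA biomarker levels measured by ELISA 24 hours later. Activity was fitted bidirectionally against DMSO as negative control and baseline.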

Measured: AC50

O=C(O)c1cn(C2CC2)c2cc(N3CCNCC3)c(F)cc2c1=O
inactive: [1] | [2] | [3] | [4] | [5] | [6] | [7] | [8] | [9] | [10] | [11] | [12] | [13] | [14] | [15] | [16] | [17]

CCC(=O)OCc1ccccc1
inactive: [1] | [2] | [3] | [4] | [5] | [7] | [8] | [9] | [10] | [11] | [18] | [12] | [13] | [14] | [15] | [16] | [17]

O=C(O)c1cn(-c2ccc(F)cc2)c2cc(N3CCNCC3)c(F)cc2c1=O
inactive: [1] | [2] | [3] | [4] | [5] | [6] | [7] | [8] | [9] | [10] | [11] | [18] | [12] | [13] | [14] | [15] | [16] | [17]

C=CCOC(=O)CCC1CCCCC1
inactive: [1] | [2] | [3] | [4] | [5] | [7] | [8] | [9] | [10] | [11] | [18] | [12] | [13] | [14] | [15] | [16] | [17]

CCCCC(CC)COC(=O)/C=C\C(=O)OCC(CC)CCCC (configuration not stated)
inactive: [1] | [2] | [3] | [4] | [5] | [6] | [7] | [8] | [9] | [10] | [11] | [18] | [12] | [13] | [14] | [15] | [16] | [17]

O=C(O)c1ccc([N+](=O)[O-])cc1
inactive: [1] | [2] | [3] | [4] | [5] | [6] | [7] | [8] | [9] | [10] | [11] | [18] | [12] | [13] | [14] | [15] | [16] | [17]

NCCNCCN
inactive: [1] | [2] | [3] | [4] | [5] | [7] | [8] | [9] | [19] | [10] | [11] | [18] | [12] | [13] | [14] | [15] | [16] | [17]

CN(CCOc1ccc(CC2SC(=O)NC2=O)cc1)c1ccccn1 (configuration not stated)
inactive: [1] | [5] | [6] | [8] | [9] | [10] | [11] | [18] | [13] | [14] | [15] | [16] | [17]
active: [2] 20 µM | [3] 8.46 µM | [4] 11 µM | [7] 0.21 µM | [12] 4.98 µM

Cc1cc(C2(c3cc(C)c(O)cc3C)OS(=O)(=O)c3ccccc32)c(C)cc1O
inactive: [1] | [2] | [3] | [4] | [5] | [7] | [8] | [9] | [19] | [10] | [11] | [18] | [12] | [13] | [14] | [15] | [16] | [17]

Nc1cc([N+](=O)[O-])ccc1O
inactive: [1] | [2] | [3] | [4] | [5] | [7] | [8] | [9] | [10] | [11] | [18] | [12] | [13] | [14] | [15] | [16] | [17]
active: [7] 11.8 µM | [11] 11.8 µM

CC(C)(COC(=O)c1ccccc1)COC(=O)c1ccccc1
active: [1] 28.4 µM | [3] 20 µM
inactive: [2] | [4] | [5] | [6] | [7] | [8] | [9] | [10] | [11] | [18] | [12] | [13] | [14] | [15] | [16] | [17]

Cc1ccc(Nc2ccc(O)c3c2C(=O)c2ccccc2C3=O)cc1
inactive: [1] | [2] | [3] | [4] | [5] | [6] | [7] | [8] | [9] | [10] | [11] | [18] | [12] | [13] | [14] | [15] | [16] | [17]

C=C(C)C(=O)O[C@H]1C[C@@H]2CC[C@@]1(C)C2(C)C
active: [1] 5.29 µM | [2] 20 µM | [3] 10.1 µM | [4] 33.2 µM | [5] 30.4 µM | [6] 26.4 µM | [7] 20 µM | [8] 20 µM | [9] 13 µM | [10] 22.3 µM | [11] 8.32 µM | [18] 7.53 µM | [13] 12.4 µM | [14] 23.5 µM | [15] 27.1 µM | [17] 13.2 µM
inactive: [12] | [16]
